Screening results (PubChem)
D2 PAM-1: positive allosteric modulators of human D2 dopamine receptor; HEK293 T-REx D2, calcium flux, EC20 dopamine potentiation; potentiation, % at 10 µM; P14416; 340,000 tested, 0.34% active;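 active = potentiation over 3 SD above the plate norm, cut at about 30% in these data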; note: 0% is about no effect
Target sequence (P14416 whole entry, looked up): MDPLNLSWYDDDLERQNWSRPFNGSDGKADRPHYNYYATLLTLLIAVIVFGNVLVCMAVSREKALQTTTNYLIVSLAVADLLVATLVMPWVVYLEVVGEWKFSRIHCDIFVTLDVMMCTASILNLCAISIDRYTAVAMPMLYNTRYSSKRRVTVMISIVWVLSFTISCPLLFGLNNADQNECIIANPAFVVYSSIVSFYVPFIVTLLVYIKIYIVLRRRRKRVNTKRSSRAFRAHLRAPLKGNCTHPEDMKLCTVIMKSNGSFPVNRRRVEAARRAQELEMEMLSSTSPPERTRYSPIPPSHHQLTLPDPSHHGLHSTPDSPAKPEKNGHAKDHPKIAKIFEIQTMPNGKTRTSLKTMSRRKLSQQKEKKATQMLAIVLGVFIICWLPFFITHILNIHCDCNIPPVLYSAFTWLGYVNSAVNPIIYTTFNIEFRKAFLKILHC
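Using a no-wash calcium dye in inducible, force-coupled HEK293 Trex cells expressing D2, we tracked fluorescence each second for 180 s after compound, then for 180 s after EC20 dopamine to detect augmented signalling.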
D2 antag: D2 dopamine receptor (human) antagonism. P14416. HEK293 TREx D2 cells, calcium flux, dopamine EC80. inhibition, % at 10 µM. 340,000 tested, 2% active. AID 485344; in the data active = inhibition above about 30%; inactive = below that, where a call was filed; note: 0% is about no effect
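Calcium mobilization kinetics were recorded at 1 s intervals in tetracycline-induced HEK293 T-REx D2 cells, first for 180 s after compound addition and then 180 s after EC80 dopamine.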
D2 PAM-2: potentiates the human D2 dopamine receptor allosterically | P14416 | 360,000 tested, 0.23% active | DiscoveRx D2 beta-arrestin cells, luminescence, 90 min; 100% = 57 uM dopamine signal | potentiation, % (no concentration beside the values) | AID 624464; in the data active = potentiation above about 50%; inconclusive = mostly about 30% to 49%
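PathHunter beta-arrestin assay in DiscoveRx D2 cells. Compounds were added with an EC20 of dopamine (50 nM final) for 90 min at 37 deg C. Luminescence was read 1 h after detection reagent, with 57 uM dopamine as the EC100 control.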
D2 ag-1: activates the human D2 dopamine receptor; DiscoveRx PathHunter D2 beta-arrestin, luminescence, 90 min; 100% = 57 uM dopamine signal; activation, % (test concentration not listed); 360,000 tested, 0.084% active; AID 624465; P14416; in the data active = activation above about 40%; inconclusive = between about 15% and that limit
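DiscoveRx PathHunter D2 beta-arrestin cells (2,100/well) attached overnight, then compound-stimulated 90 min at 37 C in HBSS/10 mM HEPES/0.1% Tween-20 buffer; beta-galactosidase complementation read by luminescence after 1 h at ambient temperature. Dopamine 57 uM final (EC100) as control.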
D2 ag-2: agonists of human D2 dopamine receptor | HEK293 T-REx D2 cells, calcium flux agonist mode | activation, % at 2 µM | 340,000 tested, 0.53% active | AID 485358;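 active = activation over 3 SD above normal in the single-dose calcium agonist read, cut at about 30% in these data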; note: 0% is about no effect
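Tetracycline-induced HEK293 Trex cells with D2 receptor force-coupled to calcium signaling, plated overnight at 30 C and loaded with no-wash calcium dye. Calcium flux read kinetically for 180 s after compound addition; responses flag agonists.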
* marks the source's active call; other numbers are inactive results; ? = inconclusive; / = no result given. Rows were chosen to be rich in hits. Some 2.4% of all compounds tested hit in one or more screens of this group.

SMILES	D2 PAM-1	D2 antag	D2 PAM-2	D2 ag-1	D2 ag-2
Nc1nonc1-c1nc2ccccc2n1CC(=O)N1CCCCC1	-7	-9	-10	-4	-1
Cc1ccc(CCNC(=O)CCS(=O)(=O)c2cc3c(cc2C)NC(=O)CO3)cc1	16	43*	-6	0	0
CCN(CC)CCNC(=O)c1ccc(N2CCCCC2)c(NS(=O)(=O)c2ccc(C)cc2)c1	-17	56*	-26	-5	1
O=Cc1c(N2CCCCC2)nc2ccccn2c1=O	7	-12	7	3	0
CCN1CCN(P2(=O)C=C(c3ccccc3)OC(c3ccccc3)=C2)CC1	-30	84*	-26	2	0
N/C(=N\OC(=O)c1cccc(F)c1)c1ccccc1	5	-2	57*	?	0
Cn1ccnc1SCC(=O)Nc1ccc([N+](=O)[O-])cn1	2	8	-16	-3	3
O=C(COC(=O)/C=C/C(=O)N1CCN(c2ccccc2)CC1)NC(c1ccccc1)c1ccccc1	-8	69*	-1	-3	0
Cc1ccsc1C(=O)NNC(=O)c1csc(N2CCOCC2)n1	-8	32*	-11	-8	1
CCC1=C(OC(=O)N(CC)CC)N2C(=O)OC(=NCCOC)[C@]2(Cc2ccccc2)[C@H]2C1=CC[C@H]1C(=O)NC(=O)[C@H]12	-1	52*	-9	1	1
Cc1nc(-c2cccc(S(=O)(=O)N3CCC(C(=O)NCc4ccccc4)CC3)c2)no1	9	/	/	/	0
COC(=O)CN(c1ccc(F)cc1)S(=O)(=O)c1ccccc1	/	47*	-4	-1	4
CN(Cc1ccccc1)C(=O)CN1CCN(C(c2ccccc2)c2ccccc2)CC1	-28	51*	-35	-8	-2
O=C(O)CNC(=O)c1ccccc1NC(=O)c1ccco1	5	-3	-14	1	0
Clc1ccccc1OCCCCN1CCCC1	-18	-22	-26	-3	-1
COc1cc(OC)cc(C(=O)N2CCN(C(=O)c3cccc(F)c3)CC2)c1	-1	31*	6	1	0
CCOC(=O)C1=C(C)n2c(s/c(=C3\C(=O)Nc4ccccc43)c2=O)=NC1c1ccc(OC)cc1 (stereo not given)	8	40*	-37	-3	0
O=C(O)CCCNC(=O)/C=C/c1ccco1	15	0	-1	-6	0
COc1ccc(OC)c(/C=C/C(=O)N(C)CC(=O)Nc2ccc(N3CCOCC3)cc2)c1	-8	40*	-27	1	1
Cc1ccc(C)c(-c2nc3cc(N)ccc3o2)c1	33*	-7	-17	-6	1
COc1ccc(NC(=O)c2ccc3ccccc3c2)cc1	9	2	-1	5	0
CCOC(=O)c1cnn(CCOC(=O)Cc2cccs2)c1NC(=O)Cc1cccs1	2	34*	-4	-3	0
COc1ccc(C2C(=O)N(C3CCCCCC3)CC(=O)N2CCc2ccc(OC)c(OC)c2)cc1 (stereo not given)	-10	/	/	/	-1
O=C(COc1cc2oc(=O)c3c(c2cc1Cl)CCC3)NCCCN1CCCC1=O	0	11	-18	-2	1
COc1cc(C2SC[C@H]3C(=O)N(c4ccccc4)C(=O)N23)cc(OC)c1OC (stereo not given in full)	-1	/	/	/	-1
SMILES	D2 PAM-1	D2 antag	D2 PAM-2	D2 ag-1	D2 ag-2
COc1cccc(NC(=O)C2C3C=CC(O3)C2C(=O)NCc2cccnc2)c1 (stereo not given)	-15	44*	-22	-2	-1
CC1(C)CC(=O)C(N=Nc2ccc3ncsc3c2)=C(O)C1	-7	7	1	-5	0
CCN(CC(N)=O)S(=O)(=O)c1ccc(F)cc1	-11	6	-2	2	1
C=CCN1C(=O)/C(=C/C=C2/N(CC)c3ccc(S(=O)(=O)N(C)C)cc3N2CC)SC1=S	1	16	-16	-3	52*
O=C(Nc1nnc(SCC(=O)N2CCCCC2)s1)C1CCCCC1	37*	7	5	-3	0
C=CCN1C(=O)/C(=C/c2ccc(OC(C)=O)c(OCC)c2[N+](=O)[O-])SC1=S	10	30*	5	3	9
O=C(/C=C/c1ccccc1)Nc1nc2n(n1)C(c1ccc(F)cc1)C=C(c1ccccc1)N2 (stereo not given)	-2	/	/	/	3
Brc1cccc(OCCCCN2CCCCC2)c1	-37	88*	-13	-1	1
Cc1cccc(N2CCN(Cc3ccoc3)CC2)c1C	-26	67*	-31	-2	0
COc1cc(CN(C(=O)COc2ccc(C)c(C)c2)c2ccccn2)cc(OC)c1OC	-11	/	/	/	0
CN(CCOc1ccccc1)CC(=O)Nc1ccc(Br)cc1F	0	53*	-8	0	1
CCCCC(=O)Nc1cc(-c2cn3cccnc3n2)ccc1C	11	/	/	/	0
CC(=O)Nc1nnc(SCc2cc(=O)c3cc(C)ccc3[nH]2)s1	-5	/	/	/	1
Cc1ccc(O)c(NC(=O)c2ccc(Br)c(S(=O)(=O)N3CCCCC3)c2)c1	-17	/	/	/	1
O=Nc1c(O)c2ccccc2c2ccccc12	/	/	67*	11	/
CCC(C)NCCCOc1cc(Cl)ccc1Cl (stereo not given)	-23	80*	-38	-3	1
Cc1cc(C)n(CCCNC(=O)C2CCC(=O)N(CCc3ccc(Cl)cc3)C2)n1 (stereo not given)	6	-1	-8	-2	0
COc1ccccc1CNC(=O)C1=C(C)C(=O)OC12CCC(C)CC2 (stereo not given)	0	47*	-1	-3	0
COc1ccc(OC)c(CNC(=O)CN2CC(C)Sc3ccccc32)c1 (stereo not given)	-3	/	/	/	-1
COc1ccc(Cl)cc1NC(=O)CSc1nnc(CN2CCOCC2)n1-c1ccc(Cl)cc1	-24	76*	-24	-2	1
Cc1cc(NC(=O)CSc2nc(-c3ccco3)cc(C(F)(F)F)n2)no1	-2	36*	-18	-4	2
O=S(=O)(Cc1ccccc1)N1CCN(C2Cc3ccccc3C2)CC1	-7	30*	-13	-1	1
O=c1[nH]c(C2CCN(S(=O)(=O)c3ccccc3)CC2)nc2c1nnn2Cc1cccc(Cl)c1	5	32*	-1	1	0
CCN(CC)CCNC(=O)c1[nH]c2ccccc2c1Sc1ccc(Cl)cc1	-12	/	/	/	1
N#Cc1c(NC(=O)c2cc3nc(-c4ccc(Br)cc4)cc(C(F)(F)F)n3n2)sc2c1CCCC2	/	/	/	/	0
